Results as given in publication PMC5540273 (PLoS ONE, 2017).

tested on: RIPK2
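Further: kd values determined as follow-up on hits from a single-replicate KINOMEscan panel screen.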

SMILES	Kd [nM]
Cn1cncc1-c1cc2c(Nc3ccc(OCc4ccccc4)cc3)ncnc2cn1 [GW281179]	65
O=C(Nc1n[nH]c2nc(-c3cccs3)c(Br)cc12)C1CC1 [SB-735297]	> 10000
CS(=O)(=O)CCNCc1nc(-c2ccc3ncnc(Nc4ccc5c(cnn5Cc5ccccc5)c4)c3c2)cs1.Cl.Cl [GW569716]	67
CC(C)c1ccc(O)cc1Nc1ccnc2ccc(C(F)(F)F)cc12 [GW482059]	> 10000

tested on: ROCK1

SMILES	Kd [nM]
Cn1cncc1-c1cc2c(Nc3ccc(OCc4ccccc4)cc3)ncnc2cn1 [GW281179]	590
CC(C)c1ccc(O)cc1Nc1ccnc2ccc(C(F)(F)F)cc12 [GW482059]	> 10000
c1ccc(-c2ccnc3[nH]ccc23)cc1 [SB-693578]	150

tested on: T1, RSK4(Kin.Dom.2-C-terminal)
T1 construct: gene RPS6KA6

SMILES	Kd [nM]
Cc1cccc2c(-c3ccncn3)c(-c3ccc(F)cc3)nn12 [GW515532]	6800
Fc1ccc(-c2nc3n(c2-c2ccncc2)CCS3)cc1 [GI98581]	260
Fc1ccc(-c2nc[nH]c2-c2ccncc2)cc1 [SB-217360]	310
